Here are results for eight molecules from PubChem BioAssay (Tox21).

Several values for one entry are separate records, joined by “and”; a condition that tells them apart may be missing. Identical values can stand only once. Inconclusive results are not listed. The source holds several records for some structures; these can differ, active in one and inactive in another. Activity calls are given as the source filed them. Unless noted, the call rests on the fitted dose curve; in most records, active means well fitted curve in the direction sought with a large enough effect in the repeat runs; inconclusive means weak or mixed curves; inactive means no such curve, though single readings can be large; an effect the other way counts as inactive or inconclusive.

Assay [1] in a line: qHTS assay to identify small molecule antagonists of the thyroid receptor (TR) signaling pathway - cell viability counter screen (AID 743064). Further: nearly all actives have a fitted effect of over 50% in size. Further: potency means the concentration at half of the fitted maximal effect. The method, boiled down:
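GH3.TRE-Luc cells, 4 h pre-plating; cpd + T3 1 nM final; 37 °C 23.5 h; CellTiter-Fluor 30 min; fluorescence read.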
Background: Quantitative high-throughput screening tests each substance at several concentrations.

The subject of assay [2] is thyroid hormone receptor (rat, GH3 cells). Briefly: qHTS assay to identify small molecule agonists of the thyroid receptor (TR) signaling pathway (AID 743066; calls by dose curve).
A short description of assay [3]: qHTS assay to identify small molecule antagonists of the estrogen receptor alpha (ER-alpha) signaling pathway - cell viability counter screen (AID 743074; calls by dose curve;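 further: HEK293 cells carrying ER-alpha-UAS-bla reporter stimulated with 17beta-estradiol; nearly all actives have a fitted effect of over 45% in size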).
A short description of assay [4]: qHTS assay to identify small molecule antagonists of the estrogen receptor alpha (ER-alpha) signaling pathway using the BG1 cell line - cell viability counter screen (AID 743081).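 Further: compound given together with 17beta-estradiol as the ER stimulus; series mostly up to about 70 µM; nearly all actives have a fitted effect of over 45% in size.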
The nature of assay [5]: qHTS assay to identify aromatase inhibitors - cell viability counter screen (AID 743084).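 Further: cells stimulated with testosterone during compound exposure; nearly all actives have a fitted effect of over 55% in size.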
The target of assay [6] is Aryl hydrocarbon receptor (Homo sapiens) (UniProt P35869). Description: qHTS assay to identify small molecule that activate the aryl hydrocarbon receptor (AhR) signaling pathway (AID 743085). Further: nearly all actives have a fitted effect of over 15% in size. Further: potency means the concentration at half of the fitted maximal effect.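 On activation: HG2L7.5c1 human HepG2 liver cells with stably integrated DRE-driven firefly reporter; series mostly up to about 70 µM.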 The method, boiled down:
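Luminescence read-out: ONE-Glo reagent, 30 min at room temperature, in HG2L7.5c1 HepG2 reporter cells treated 24 h at 37C. Viability was measured beforehand by CellTiter-Fluor fluorescence after 30 min at 37C.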

A short description of assay [7]: qHTS assay to identify small molecule that activate the aryl hydrocarbon receptor (AhR) signaling pathway - cell viability counter screen (AID 743086).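 Further: HepG2 liver cells carrying the AhR DRE luciferase reporter; series mostly up to about 70 µM; nearly all actives have a fitted effect of over 45% in size.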 In a few lines:
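Cytotoxicity counter screen: CellTiter-Fluor signal (30 min, 37 C) in 4000 HepG2 cells/well carrying the DRE-luciferase reporter, following 24 h compound exposure at 37 C.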

Assay [8] can be described thus: qHTS assay to identify small molecule antagonists of the peroxisome proliferator-activated receptor gamma (PPARg) signaling pathway - cell viability counter screen (AID 743194). Further: nearly all actives have a fitted effect of over 55% in size. Further: potency means the concentration at half of the fitted maximal effect. The method, boiled down: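 Viability was measured as CellTiter-Glo luminescence in GeneBLAzer PPARg UAS-bla HEK293H cells. These cells had been exposed 17 h at 37 C to compounds together with rosiglitazone at 50 nM final, with the beta-lactamase readout taken in the same wells.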

Assay [9] can be described thus: qHTS assay for small molecule agonists of the antioxidant response element (ARE) signaling pathway - cell viability counter screen (AID 743203; calls by dose curve; further: nearly all actives have a fitted effect of over 55% in size; further: potency means the concentration at half of the fitted maximal effect). The method, boiled down: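 CellSensor ARE-bla HepG2 cells, 2,000 per well, rested 5 hrs at 37C/5% CO2, then exposed to compound in DMSO for 16 hrs; viability read as CellTiter-Glo luminescence after 30 min at room temperature, in the reporter wells.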

Assay [10] can be described thus: qHTS assay for small molecule activators of the heat shock response signaling pathway - cell viability counter screen (AID 743209). Further: nearly all actives have a fitted effect of over 50% in size. The method, boiled down: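 CellSensor HSE-bla HeLa cells, plated overnight at 37 C/5% CO2, were exposed to compounds in DMSO for 5 h at 37 C. Viability was then read in the same wells by CellTiter-Glo luminescence after 30 min at room temperature.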

A short description of assay [11]: qHTS assay to identify small molecule antagonists of the thyroid receptor (TR) signaling pathway (AID 743065). Further: nearly all actives have a fitted effect of over 55% in size. Further: potency means the concentration at half of the fitted maximal effect. The method, boiled down: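 Antagonism measured as loss of luciferase signal in GH3 cells stably carrying a TRE-luciferase reporter, co-treated with compound and T3 (1 nM final) for 23.5 h at 37 C. Viability was read in the same well by CellTiter-Fluor.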

For assay [12], the target named is Estrogen receptor (Homo sapiens) (UniProt P03372). Description: qHTS assay to identify small molecule antagonists of the estrogen receptor alpha (ER-alpha) signaling pathway (AID 743069; active means well fitted curve in the direction sought with a large enough effect in the signal ratio in the repeat runs, not every such curve was filed as active; the % refers to the signal ratio). In a few lines: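 Compound effects are measured against 17beta-estradiol stimulation in HEK293 cells with a UAS-controlled beta-lactamase reporter for ER-alpha. Exposure lasts 18 hr at 37C; LiveBLAzer B/G FRET substrate follows for 2 hr at room temperature.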

The target is the same in assay [13]. Description: qHTS assay to identify small molecule agonists of the estrogen receptor alpha (ER-alpha) signaling pathway (AID 743075; calls by dose curve).
Assay [14] shares this target. Description: qHTS assay to identify small molecule agonists of the estrogen receptor alpha (ER-alpha) signaling pathway using the BG1 cell line (AID 743079). Further: nearly all actives have a fitted effect of over 20% in size.
Assay [15] can be described thus: qHTS assay to identify small molecule antagonists of the estrogen receptor alpha (ER-alpha) signaling pathway using the BG1 cell line (AID 743080; calls by dose curve;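 further: BG1 cells stimulated with 17beta-estradiol alongside compound; nearly all actives have a fitted effect of over 25% in size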; further: potency means the concentration at half of the fitted maximal effect). In a few lines: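 Luminescence from a 4×ERE-luciferase reporter in BG1-Luc-4E2 cells served as read-out. Cells, pre-cultured 5 days in stripped-serum phenol-red-free medium, were exposed to compound with 17beta-estradiol co-stimulation for 21.5 h at 37 C.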

Another assay has as its target Aromatase (Homo sapiens) (UniProt P11511). Description: qHTS assay to identify aromatase inhibitors (AID 743083). Further: nearly all actives have a fitted effect of over 55% in size. Further: potency means the concentration at half of the fitted maximal effect.
Assay [16] can be described thus: qHTS assay for small molecule activators of the heat shock response signaling pathway (AID 743210; active means well fitted activation curve with a large enough effect in the signal ratio in the repeat runs, with a control signal flat, not every such curve was filed as active; the % refers to the signal ratio;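 further: HeLa cells with beta-lactamase reporter driven by heat shock elements; series mostly up to about 63 µM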). The method, boiled down: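 In HSE-bla HeLa cells, 5 h compound incubation (37 C) precedes addition of LiveBLAzer B/G substrate; after 2.5 h at room temperature, fluorescence intensity indicates reporter induction.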
Assay [17] deals with Peroxisome proliferator-activated receptor gamma (Homo sapiens) (UniProt P37231). Description: qHTS assay to identify small molecule agonists of the peroxisome proliferator-activated receptor gamma (PPARg) signaling pathway (AID 743094; active means well fitted activation curve with a large enough effect in the signal ratio in the repeat runs, not every such curve was filed as active; the % refers to the signal ratio). The method, boiled down: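 GeneBLAzer PPARg UAS-bla HEK293H cells carrying a stably integrated beta-lactamase reporter were pre-incubated 5 h at 37C, then exposed to compounds in DMSO for 17 h at 37C; LiveBLAzer B/G FRET substrate was added for 1 h at room temperature and fluorescence read.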

Assay [18] can be described thus: qHTS assay for small molecule agonists of the antioxidant response element (ARE) signaling pathway (AID 743202; active means well fitted activation curve with a large enough effect in the signal ratio in the repeat runs, not every such curve was filed as active; the % refers to the signal ratio). The method, boiled down: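 An ARE-responsive beta-lactamase gene stably integrated in HepG2 cells serves as reporter. After 5 h plating and 16 h compound incubation at 37 C, fluorescence of the B/G FRET substrate was measured.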
Assay [19] concerns the target Peroxisome proliferator-activated receptor gamma (Homo sapiens) (UniProt P37231). Description: qHTS assay to identify small molecule antagonists of the peroxisome proliferator-activated receptor gamma (PPARg) signaling pathway (AID 743191; calls by dose curve; further: series mostly up to about 63 µM; nearly all actives have a fitted effect of over 30% in size). In a few lines:
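Beta-lactamase reporter under UAS control in HEK293H PPARg-bla cells; compound treatment 17 h at 37C. Read-out: fluorescence intensity after 1 h room-temperature incubation with LiveBLAzer B/G FRET substrate.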

Estrogen receptor (Homo sapiens), sequence (P03372 whole entry, looked up): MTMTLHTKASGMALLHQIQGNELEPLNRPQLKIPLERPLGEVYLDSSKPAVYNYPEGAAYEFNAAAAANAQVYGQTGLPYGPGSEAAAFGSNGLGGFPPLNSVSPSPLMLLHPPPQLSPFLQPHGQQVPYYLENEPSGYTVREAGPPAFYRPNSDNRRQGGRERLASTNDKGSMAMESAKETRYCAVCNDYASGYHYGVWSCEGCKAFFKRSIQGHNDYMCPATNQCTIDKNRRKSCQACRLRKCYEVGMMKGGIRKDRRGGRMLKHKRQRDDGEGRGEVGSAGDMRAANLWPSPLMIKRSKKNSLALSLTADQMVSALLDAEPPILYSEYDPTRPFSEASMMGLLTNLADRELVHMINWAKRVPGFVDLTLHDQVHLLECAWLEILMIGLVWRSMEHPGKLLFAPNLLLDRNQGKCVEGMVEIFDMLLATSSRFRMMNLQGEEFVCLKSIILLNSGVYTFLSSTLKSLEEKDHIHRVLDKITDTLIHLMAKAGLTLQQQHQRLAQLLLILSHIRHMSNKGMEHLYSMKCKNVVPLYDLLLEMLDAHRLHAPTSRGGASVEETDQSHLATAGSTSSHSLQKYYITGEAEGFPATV
Peroxisome proliferator-activated receptor gamma (Homo sapiens), sequence (P37231 whole entry, looked up): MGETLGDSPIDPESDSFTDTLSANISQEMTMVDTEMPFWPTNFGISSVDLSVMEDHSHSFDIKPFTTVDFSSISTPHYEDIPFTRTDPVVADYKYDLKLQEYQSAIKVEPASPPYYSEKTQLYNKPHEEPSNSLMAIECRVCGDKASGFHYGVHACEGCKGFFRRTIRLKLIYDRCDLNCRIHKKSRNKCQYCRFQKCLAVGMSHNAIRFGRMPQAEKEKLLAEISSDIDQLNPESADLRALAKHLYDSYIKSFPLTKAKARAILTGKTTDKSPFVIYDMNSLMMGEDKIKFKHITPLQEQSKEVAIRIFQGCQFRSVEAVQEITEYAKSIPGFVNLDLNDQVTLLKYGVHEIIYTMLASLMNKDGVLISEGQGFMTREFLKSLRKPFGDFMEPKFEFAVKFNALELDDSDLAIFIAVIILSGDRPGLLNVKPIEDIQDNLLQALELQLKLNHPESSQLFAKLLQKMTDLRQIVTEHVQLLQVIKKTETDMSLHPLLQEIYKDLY
Aromatase (Homo sapiens), sequence (P11511 whole entry, looked up): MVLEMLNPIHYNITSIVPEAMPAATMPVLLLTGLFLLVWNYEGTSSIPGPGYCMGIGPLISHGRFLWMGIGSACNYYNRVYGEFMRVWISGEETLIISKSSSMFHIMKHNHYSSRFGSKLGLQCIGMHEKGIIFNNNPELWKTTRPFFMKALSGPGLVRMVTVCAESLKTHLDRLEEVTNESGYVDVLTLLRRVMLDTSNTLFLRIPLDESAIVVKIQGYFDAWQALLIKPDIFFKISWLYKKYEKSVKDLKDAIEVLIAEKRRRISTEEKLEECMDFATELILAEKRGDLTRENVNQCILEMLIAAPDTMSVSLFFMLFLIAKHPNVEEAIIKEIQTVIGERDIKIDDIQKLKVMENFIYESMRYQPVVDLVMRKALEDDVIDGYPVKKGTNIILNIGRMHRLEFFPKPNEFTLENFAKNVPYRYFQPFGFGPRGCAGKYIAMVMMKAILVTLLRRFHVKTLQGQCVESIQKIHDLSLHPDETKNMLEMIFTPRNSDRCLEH
Aryl hydrocarbon receptor (Homo sapiens), sequence (P35869 whole entry, looked up): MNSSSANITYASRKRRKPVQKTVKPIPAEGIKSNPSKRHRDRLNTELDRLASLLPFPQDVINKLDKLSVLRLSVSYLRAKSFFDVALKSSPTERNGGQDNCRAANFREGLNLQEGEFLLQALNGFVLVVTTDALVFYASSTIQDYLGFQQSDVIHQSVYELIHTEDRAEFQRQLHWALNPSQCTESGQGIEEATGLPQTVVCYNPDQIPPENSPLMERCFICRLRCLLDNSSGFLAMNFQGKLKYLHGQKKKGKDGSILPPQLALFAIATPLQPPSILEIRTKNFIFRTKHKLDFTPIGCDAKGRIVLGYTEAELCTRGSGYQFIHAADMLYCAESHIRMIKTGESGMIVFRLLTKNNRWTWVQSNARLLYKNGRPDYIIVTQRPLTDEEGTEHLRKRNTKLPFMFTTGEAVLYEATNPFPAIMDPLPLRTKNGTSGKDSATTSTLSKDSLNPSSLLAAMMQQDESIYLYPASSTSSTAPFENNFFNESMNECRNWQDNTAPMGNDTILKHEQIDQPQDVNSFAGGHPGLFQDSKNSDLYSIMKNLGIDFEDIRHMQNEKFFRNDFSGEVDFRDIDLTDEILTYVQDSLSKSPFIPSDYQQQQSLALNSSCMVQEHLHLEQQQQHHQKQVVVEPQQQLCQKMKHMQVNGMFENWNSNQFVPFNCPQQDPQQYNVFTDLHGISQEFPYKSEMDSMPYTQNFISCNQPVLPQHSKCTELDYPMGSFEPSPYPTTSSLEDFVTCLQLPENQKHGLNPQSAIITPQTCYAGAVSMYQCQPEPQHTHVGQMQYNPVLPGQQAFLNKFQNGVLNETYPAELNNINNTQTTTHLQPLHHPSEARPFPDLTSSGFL

On to `CC(N=C(NC#N)Nc1ccncc1)C(C)(C)C` (stereo not drawn), for which the Potency result in assay [1], in assay [3], in [4], in [5], in [6] and in assay [7] was “inactive” each time. Moreover, the Potency result in assay [8], in [9] and in assay [10] was “inactive” in each case. The molecule was classed as inactive in assay [2].
For `CC(=O)[C@H]1CC[C@H]2[C@@H]3CCC4=CC(=O)CC[C@]4(C)[C@H]3CC[C@]12C`, the Potency was 13.3 µM (active) and 21.6 µM (active) and 27.3 µM (active) in assay [11]; “inactive and 54.2 µM (active) and 68.6 µM (active)” in assay [15]. Besides, the molecule was called inactive in assay [2]. The Potency entry (in assay [12]; in assay [3]; in assay [13]; in assay [14]; in assay [4]; with Aromatase (Homo sapiens)) was “inactive” each time. Moreover, the Potency entry in assay [5], in [6], in assay [7], in assay [9], in [10] and in assay [16] was “inactive” throughout.
As for `O=C(O)c1cccc(C(F)(F)F)c1`, the Potency result in [11], in [12], in assay [3], in assay [13], in assay [14] and in assay [15] was “inactive” throughout. Also, the Potency result (in [4]; with Aromatase (Homo sapiens); in assay [5]; in [7]; in [17]; in assay [8]) was “inactive” throughout. In addition, the Potency result in [18], in assay [9], in assay [10] and in assay [16] was “inactive” each time. In addition, the molecule was classed as inactive in [2].
For `CC(C)(c1cc(Br)c(OCC(Br)CBr)c(Br)c1)c1cc(Br)c(OCC(Br)CBr)c(Br)c1` (stereo not drawn), the Potency entry in [11], in assay [12], in assay [3], in assay [13], in assay [14] and in assay [15] was “inactive” throughout. Moreover, the Potency entry (in assay [4]; with Aromatase (Homo sapiens); in assay [5]; in [6]; in assay [7]; in assay [17]) was “inactive” in each case. The Potency entry in assay [8], in assay [18], in assay [10] and in assay [16] was “inactive” each time. Also, the outcome in assay [2] was inactive.
In the case of `Oc1c(I)cc(Cl)c2cccnc12`, the Potency result in assay [1], in assay [4], in assay [5], in assay [7], in [17] and in [10] was “inactive” each time. Besides, the molecule was called inactive in [2]. Besides, the Potency entry with Aromatase (Homo sapiens) is “inactive and 27.3 µM (active)”; in assay [8] it was 4.36 µM (active) and 5.96 µM (active); in assay [9] it was 68.5 µM (active).
For `Clc1sc(Cl)c(Cl)c1Cl`, the Potency result in [1], in [12], in assay [3], in assay [13], in [14] and in [15] was “inactive” each time. The Potency result (in [4]; in the assay with Aromatase (Homo sapiens); in assay [5]; in assay [6]; in assay [7]; in assay [17]) was “inactive” throughout. The Potency result in assay [19], in assay [8], in assay [18], in assay [10] and in assay [16] was “inactive” throughout.
Regarding `COC(=O)Nc1nc2ccc(C(=O)c3ccccc3)cc2[nH]1`, the Potency in [1] is 0.285 µM (active); in assay [6], 4.52 µM (active). For the same molecule, the Potency result (in [12]; in assay [14]; in assay [15]; in assay [4]; in the assay with Aromatase (Homo sapiens); in [5]) was “inactive” throughout. Besides, the Potency result in [7], in [17], in assay [8], in assay [10] and in assay [16] was “inactive” each time.
Consider `CCCCC(CC)CN1CN(CC(CC)CCCC)CC(C)(N)C1` (stereo not drawn), for which the Potency entry in [11], in [12], in assay [3], in assay [13], in assay [14] and in assay [15] was “inactive” each time. Also, the Potency result (in [4]; with Aromatase (Homo sapiens); in assay [5]; in assay [17]; in assay [10]) was “inactive” in each case. Besides, the call in assay [2] was inactive. In addition, the Potency in [8] is 29.8 µM (active); in [9], 18.8 µM (active).
